Assay results taken from PubChem BioAssay AID1159580 (chemical genetic matrix, 2015).
The whole screen tested about 5,500 compounds, of which about 2,000 (36%) were called active. About 18% were inconclusive and are not listed. No stated cut-off is given here; in the data, active means normalized growth mostly below about 0.91 (no sharp cut-off); inconclusive means no clear call, values can overlap the other calls; inactive means mostly above about 0.92. The list shows a part of the results.

Test: chemical genetic growth profiling, strain panel (AID 1159580);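 further: tested at 20 µM; growth read once vehicle control cultures reached saturation at 30 °C; 1 = growth at the plate median or of vehicle wells; lower values mean less growth of the strain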
Conditions: growth OD

Measured: normalized growth

CC(=O)N[C@@H](Cc1c[nH]c2ccccc12)C(N)=O
inactive: S. cerevisiae deletion strains, locus YJR075W, strain HOC1, active compounds read low 0.959 | S. cerevisiae deletion strains, locus YKL009W, strain mrt4, active compounds read low 1.01 | S. cerevisiae deletion strains, locus YKL068W, active compounds read low 0.988 | S. cerevisiae deletion strains, locus YKL085W, strain MDH1 (second series), active compounds read low 1.01 | S. cerevisiae deletion strains, locus YKL085W, strain MDH1, active compounds read low 1.01 | S. cerevisiae deletion strains, locus YKL160W, strain elf1, active compounds read low 1.02 | S. cerevisiae deletion strains, locus YKL190W, strain CNB1, active compounds read low 0.979 | S. cerevisiae deletion strains, locus YKR001C, strain vps1, active compounds read low 1.01 | S. cerevisiae deletion strains, locus YKR026C, strain gcn3, active compounds read low 1.03 | S. cerevisiae deletion strains, locus YKR091W, strain srl3, active compounds read low 1.01 | S. cerevisiae deletion strains, locus YLL001W, strain dnm1, active compounds read low 1.03 | S. cerevisiae deletion strains, locus YLL026W, active compounds read low 1.02 | S. cerevisiae deletion strains, locus YLL041C, strain sdh2, active compounds read low 1.02 | S. cerevisiae deletion strains, locus YLR027C, strain aat2, active compounds read low 1.03 | S. cerevisiae deletion strains, locus YLR039C, strain RIC1, active compounds read low 0.972 | S. cerevisiae deletion strains, locus YLR058C, strain SHM2, active compounds read low 0.993 | S. cerevisiae deletion strains, locus YLR102C, strain apc9, active compounds read low 0.999 | S. cerevisiae deletion strains, locus YLR113W, strain HOG1, active compounds read low 1.01 | S. cerevisiae deletion strains, locus YLR221C, strain rsa3, active compounds read low 0.996 | S. cerevisiae deletion strains, locus YLR258W, strain gsy2, active compounds read low 1.02 | S. cerevisiae deletion strains, locus YLR262C, strain YPT6 (second series), active compounds read low 1.02 | S. cerevisiae deletion strains, locus YLR262C, strain YPT6, active compounds read low 0.938 | S. cerevisiae deletion strains, locus YLR268W, strain sec22, active compounds read low 0.96 | S. cerevisiae deletion strains, locus YLR320W, strain mms22, active compounds read low 1.01 | S. cerevisiae deletion strains, locus YLR330W, strain CHS5, active compounds read low 0.996 | S. cerevisiae deletion strains, locus YLR342W, strain FKS1 (second series), active compounds read low 1.07 | S. cerevisiae deletion strains, locus YLR342W, strain FKS1, active compounds read low 1.05 | S. cerevisiae deletion strains, locus YLR357W, strain rsc2, active compounds read low 1.04 | S. cerevisiae deletion strains, locus YLR370C, strain arc18, active compounds read low 1.02 | S. cerevisiae deletion strains, locus YLR371W, strain rom2, active compounds read low 1.01 | S. cerevisiae deletion strains, locus YLR384C, strain iki3, active compounds read low 1.03 | S. cerevisiae deletion strains, locus YLR418C, strain cdc73, active compounds read low 0.984 | S. cerevisiae deletion strains, locus YML016C, strain PPZ1, active compounds read low 0.995 | S. cerevisiae deletion strains, locus YML032C, strain rad52, active compounds read low 1 | S. cerevisiae deletion strains, locus YML120C, strain ndi1, active compounds read low 1.03 | S. cerevisiae deletion strains, locus YML124C, strain tub3, active compounds read low 1.01 | S. cerevisiae deletion strains, locus YMR058W, strain fet3, active compounds read low 0.997 | S. cerevisiae deletion strains, locus YMR078C, strain ctf18, active compounds read low 1 | S. cerevisiae deletion strains, locus YMR125W, strain sto1, active compounds read low 1.1 | S. cerevisiae deletion strains, locus YMR129W, active compounds read low 1.02 | S. cerevisiae deletion strains, locus YMR205C, strain PFK2, active compounds read low 1.02 | S. cerevisiae deletion strains, locus YMR223W, strain ubp8, active compounds read low 1.01 | S. cerevisiae deletion strains, locus YMR231W, strain pep5, active compounds read low 1.02 | S. cerevisiae deletion strains, locus YMR263W, strain SAP30, active compounds read low 0.955 | S. cerevisiae deletion strains, locus YMR307W, strain GAS1, active compounds read low 1.08 | S. cerevisiae deletion strains, locus YNL067W, strain RPL9B, active compounds read low 0.966 | S. cerevisiae deletion strains, locus YNL071W, strain lat1, active compounds read low 1.01 | S. cerevisiae deletion strains, locus YNL128W, strain TEP1, active compounds read low 0.94 | S. cerevisiae deletion strains, locus YNL153C, strain GIM3, active compounds read low 0.97 | S. cerevisiae deletion strains, locus YNL183C, strain NPR1, active compounds read low 0.914 | S. cerevisiae deletion strains, locus YNL209W, strain ssb2, active compounds read low 1.01 | S. cerevisiae deletion strains, locus YNL233W, strain BNI4, active compounds read low 0.993 | S. cerevisiae deletion strains, locus YNL248C, strain rpa49, active compounds read low 0.992 | S. cerevisiae deletion strains, locus YNL250W, strain rad50, active compounds read low 0.989 | S. cerevisiae deletion strains, locus YNL271C, strain bni1, active compounds read low 0.996 | S. cerevisiae deletion strains, locus YNL298W, strain CLA4, active compounds read low 0.994 | S. cerevisiae deletion strains, locus YNL307C, strain MCK1, active compounds read low 1.02 | S. cerevisiae deletion strains, locus YNL322C, strain KRE1 (second series), active compounds read low 1.03 | S. cerevisiae deletion strains, locus YNL322C, strain KRE1, active compounds read low 0.978 | S. cerevisiae deletion strains, locus YNR049C, strain mso1, active compounds read low 1.02 | S. cerevisiae deletion strains, locus YNR052C, strain pop2, active compounds read low 1.01 | S. cerevisiae deletion strains, locus YOL006C, strain TOP1, active compounds read low 0.943 | S. cerevisiae deletion strains, locus YOL012C, strain htz1 0.796 | S. cerevisiae deletion strains, locus YOL147C, strain pex11, active compounds read low 1 | S. cerevisiae deletion strains, locus YOR001W, strain rrp6, active compounds read low 1.04 | S. cerevisiae deletion strains, locus YOR061W, strain CKA2, active compounds read low 0.969 | S. cerevisiae deletion strains, locus YOR069W, strain VPS5, active compounds read low 1 | S. cerevisiae deletion strains, locus YOR070C, strain gyp1, active compounds read low 1.01 | S. cerevisiae deletion strains, locus YOR080W, strain dia2, active compounds read low 1.03 | S. cerevisiae deletion strains, locus YOR083W, strain WHI5, active compounds read low 1.03 | S. cerevisiae deletion strains, locus YOR106W, strain vam3, active compounds read low 1.01 | S. cerevisiae deletion strains, locus YOR136W, strain idh2, active compounds read low 1.01 | S. cerevisiae deletion strains, locus YOR144C, strain elg1, active compounds read low 0.995 | S. cerevisiae deletion strains, locus YOR184W, strain ser1, active compounds read low 1.02 | S. cerevisiae deletion strains, locus YOR231W, strain MKK1, active compounds read low 1.01 | S. cerevisiae deletion strains, locus YOR265W, strain rbl2, active compounds read low 1.03 | S. cerevisiae deletion strains, locus YOR270C, strain vph1, active compounds read low 1 | S. cerevisiae deletion strains, locus YOR290C, strain snf2, active compounds read low 1.01 | S. cerevisiae deletion strains, locus YOR316C, strain cot1, active compounds read low 1 | S. cerevisiae deletion strains, locus YPL051W, strain arl3, active compounds read low 1.02 | S. cerevisiae deletion strains, locus YPL055C, strain LGE1, active compounds read low 0.932 | S. cerevisiae deletion strains, locus YPL078C, strain atp4, active compounds read low 1.02 | S. cerevisiae deletion strains, locus YPL106C, strain sse1, active compounds read low 1.04 | S. cerevisiae deletion strains, locus YPL240C, strain hsp82, active compounds read low 1.02 | S. cerevisiae deletion strains, locus YPL241C, strain CIN2, active compounds read low 0.989 | S. cerevisiae deletion strains, locus YPL256C, strain CLN2, active compounds read low 0.999 | S. cerevisiae deletion strains, locus YPR119W, strain clb2, active compounds read low 1 | S. cerevisiae deletion strains, locus YPR141C, strain kar3, active compounds read low 0.981 | S. cerevisiae deletion strains, locus YPR163C, strain tif3, active compounds read low 1.01 | S. cerevisiae deletion strains, locus YPR167C, strain met16, active compounds read low 0.991 | S. cerevisiae deletion strains, strain wtn01, active compounds read low 1 | S. cerevisiae strains, strain wild type, active compounds read low 0.995
